Shown are actives, neighbours in structure and some others; about 0.89% of the full set was active somewhere.
LAP4-GFP MLPCN: alters LAP4-GFP fluorescence in TOR pathway yeast screen | AID 2023 | hit rate 0.34% among 320,000 | S. cerevisiae LAP4-GFP multiplex, flow cytometry GFP, 3 h; median GFP as percent of DMSO wells | GFP response vs DMSO, % at 10 µM;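 active means GFP response vs DMSO above a set limit, about the screen mean plus 3 SD, cut at about 150% in these data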
RPL19A-GFP yeast: alters RPL19A-GFP fluorescence in TOR pathway yeast screen; percent response vs DMSO, % at 10 µM; AID 2025; S. cerevisiae RPL19A-GFP strain, flow cytometry, 3 h; hits give low values; hit rate 0.3% among 330,000;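 active means percent response vs DMSO below 50%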;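 further: median channel GFP fluorescence of the barcoded RPL19A-GFP strain; lower means less RPL19A-GFP as with rapamycin TOR inhibition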
CIT2 TOR yeast: yeast TOR pathway CIT2-GFP modulation; S. cerevisiae CIT2-GFP strain, flow cytometry, 3 h; 100 means same as DMSO wells; GFP response vs DMSO, % at 10 µM; hit rate 0.065% among 320,000; AID 2029;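 active means GFP response relative to DMSO above a set limit, near the screen mean plus 3 SD, cut at about 150% in these data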;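 further: ratio of well median GFP fluorescence to mean of DMSO wells on the plate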
MEP2 TOR yeast: modulators of TOR pathway MEP2-GFP in S. cerevisiae; S. cerevisiae MEP2-GFP strain, flow cytometry GFP, 3 h; 100% = DMSO control level; AID 2016; GFP response vs DMSO, % at 10 µM; hit rate 0.51% among 330,000;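 active means GFP response versus DMSO above a set limit, roughly screen mean plus 3 SD, cut at about 180% in these data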;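 further: median GFP fluorescence of the barcode-gated MEP2-GFP cells per well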
AGP1 TOR yeast: modulators of TOR pathway AGP1-GFP in S. cerevisiae; hit rate 0.02% among 320,000; GFP response vs DMSO, % at 10 µM; AID 2066; S. cerevisiae AGP1-GFP multiplex flow cytometry, 3 h; GFP as percent of DMSO wells;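 active means GFP response relative to DMSO above a set limit, near screen average plus 3 SD, cut at about 150% in these data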;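 further: median GFP channel fluorescence of the gated AGP1 strain per well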
LAP4 cherry2: second confirmation of modulators of TOR reporter LAP4-GFP in yeast; shares compounds with LAP4-GFP MLPCN; S. cerevisiae LAP4-GFP strain, flow cytometry GFP, 3 h; GFP response vs DMSO, % at 10 µM; hit rate 20% among 590; AID 2621;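 active means GFP signal as percent of the solvent control above about 150%, meaning raised reporter expression, limit read from the data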
MEP2-GFP pick2: yeast MEP2-GFP modulation, second cherry pick. shares compounds with LAP4-GFP MLPCN. S. cerevisiae MEP2-GFP strain, flow cytometry GFP, 3 h. GFP response vs DMSO, % at 10 µM. hit rate 10% among 590;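 active means GFP signal above 150% of the solvent control wells, that is a rise of more than half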;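 further: median channel GFP fluorescence of all gated yeast cells per well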
RPL19A-GFP pick2: second confirmation of modulators of TOR reporter RPL19A-GFP in yeast; GFP response vs DMSO, % at 10 µM; hit rate 3% among 590; S. cerevisiae RPL19A-GFP strain, flow cytometry GFP, 3 h; hits give low values; 100% means same as DMSO wells; shares compounds with LAP4-GFP MLPCN;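 active means under 65% GFP response relative to DMSO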;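 further: median GFP channel fluorescence per well over the all cells gate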
CIT2-GFP pick2: yeast CIT2-GFP TOR reporter modulation, second cherry pick | hit rate 8% among 590 | shares compounds with LAP4-GFP MLPCN | GFP response vs DMSO, % at 10 µM | S. cerevisiae CIT2-GFP strain, flow cytometry GFP, 3 h; DMSO control wells read 100% | AID 2624;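 active means GFP response vs DMSO above about 150%, limit read from the data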;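 further: median green fluorescence per well over all gated yeast cells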
AGP1-GFP pick2: yeast AGP1-GFP TOR reporter modulation, second cherry pick; shares compounds with LAP4-GFP MLPCN; S. cerevisiae AGP1-GFP strain, flow cytometry GFP, 3 h; percent response vs DMSO, % at 10 µM; 590 tested, under 10 active;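 active means over 150 percent of DMSO response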;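 further: median GFP channel fluorescence over all cells without mother daughter split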
Yeast autofluor: yeast s288c autofluorescence artifact, counter-screen | shares compounds with LAP4-GFP MLPCN | S. cerevisiae s288c, 520 nm autofluorescence, flow cytometry, 3 h; hits give high values; zero means same as solvent-only cells | fluorescence change (kMESF span) at 33 µM | 610 tested, under 10 active | AID 2757;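 active means fluorescence span over the dose series, or activity score, above about 33, limit read from the data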
Yeast autofl DR: TOR screen hit shows autofluorescence in yeast s288c | shares compounds with LAP4-GFP MLPCN | S. cerevisiae s288c parental, compound autofluorescence, flow cytometry, 3 h | fluorescence change (span) at 33 µM | 110 tested, under 10 active | AID 488829;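 active means fluorescence change span, or the activity score built from it, above 25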
TORC1 bypass gr: wildtype yeast growth loss with TORC1 bypass cells unaffected. 120 tested, under 10 active. growth rating (0-3) at 30 µM. AID 504456. shares compounds with LAP4-GFP MLPCN. S. cerevisiae BY4741 spot growth rating, 48-72 h; hits give low values;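 active means growth rating at most 1 for wild type yeast while the TORC1 bypass strain still grows fully, rated 3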
Each line names hits and unclear results; the compound was inactive in the other large screens (follow-up assays come after a bar, where shown).

CCOC(=O)c1cc(-c2ccc(Cl)cc2)nc2onc(C)c12	none
Cc1ccc(CCNC(=O)CN(c2cc(C)cc(C)c2)S(=O)(=O)c2c(C)noc2C)cc1	none
CC(C)(C)n1nc(-c2ccc(F)cc2)c2c(N)ncnc21	LAP4-GFP MLPCN 178, RPL19A-GFP yeast 48 | LAP4 cherry2 inactive | MEP2-GFP pick2 inactive | RPL19A-GFP pick2 48 | CIT2-GFP pick2 inactive | AGP1-GFP pick2 inactive | Yeast autofluor inactive | Yeast autofl DR inactive | TORC1 bypass gr inactive
CC[C@@]1(c2ccccc2OC)ON(c2ccccc2C(F)(F)F)C1=O	none | LAP4 cherry2 inactive | MEP2-GFP pick2 inactive | RPL19A-GFP pick2 inactive | CIT2-GFP pick2 inactive | AGP1-GFP pick2 inactive | Yeast autofluor inactive
COc1c(OC(C)=O)c(=O)n2c3ccccc3c3ccnc1c32	RPL19A-GFP yeast 48, MEP2 TOR yeast 245 | LAP4 cherry2 inactive | MEP2-GFP pick2 inactive | RPL19A-GFP pick2 inactive | CIT2-GFP pick2 inactive | AGP1-GFP pick2 inactive
CCCCNC(=O)NNC(=O)c1ccc(F)cc1	none
Cn1c(=O)c([N+](=O)[O-])c(-n2ccnc2)c2ccccc21	none
COc1ccccc1C1c2ccc3ccccc3c2Oc2ncn(CCN(C)C)c(=N)c21 (stereo not given)	none
Cc1ccc(Nc2ccc(-n3ccnc3)nn2)cc1C	none | LAP4 cherry2 inactive | MEP2-GFP pick2 inactive | RPL19A-GFP pick2 inactive | CIT2-GFP pick2 inactive | AGP1-GFP pick2 inactive
N/C(Cc1ccc(Cl)cc1Cl)=N\OC(=O)c1cccs1	LAP4-GFP MLPCN 217.2 | LAP4 cherry2 197.4 | MEP2-GFP pick2 158.9 | RPL19A-GFP pick2 inactive | CIT2-GFP pick2 186.3 | AGP1-GFP pick2 inactive | Yeast autofluor inactive
Cc1ccc(S(=O)(=O)c2c(N)n(CCCN(C)C)c3nc4ccccc4nc23)cc1	none
Cc1ccc2[nH]cc(/C=C/c3cc[n+](C)cc3)c2c1	LAP4-GFP MLPCN 150.8, MEP2 TOR yeast 216.6 | Yeast autofluor inactive
O=S(=O)(/N=C(\Sc1ccc(Cl)cc1)c1ccccc1)c1ccccc1	LAP4-GFP MLPCN 213.6 | Yeast autofluor inactive
CCCN(CCC)c1nc(C#N)nc(N(CCC)CCC)n1	none | LAP4 cherry2 inactive | MEP2-GFP pick2 inactive | RPL19A-GFP pick2 inactive | CIT2-GFP pick2 inactive | AGP1-GFP pick2 inactive
C/C(=N/NC(=O)CNC(=O)COc1cccc(C)c1)c1ccc(Cl)cc1	none
COc1ccccc1Nc1nc(NCCO)nc(N)c1[N+](=O)[O-]	none
Cc1cc(C)cc(-n2ncc3c2CCCC3NC(=O)CN2CCCC2=O)c1 (stereo not given)	none
O=c1/c(=C/c2cccc3ccccc23)sc2ncnn12	LAP4-GFP MLPCN 155.1 | Yeast autofluor inactive | Yeast autofl DR inactive | TORC1 bypass gr inactive
O=C(COc1ccc2c3c(c(=O)oc2c1)CCCC3)NCCN1CCOCC1	none
CCC(Sc1nc(=O)cc(N)n1-c1cccc(C)c1)C(=O)Nc1cc(C)on1 (stereo not given)	none
CCOc1ccc(C(C)=O)cc1N1C(=O)C2C3C=CC(O3)C2C1=O (stereo not given)	LAP4-GFP MLPCN 203 | Yeast autofluor inactive
Cc1cccc(NC(c2ccc(C)s2)c2ccc3ccc(C)nc3c2O)n1 (stereo not given)	LAP4-GFP MLPCN 176 | Yeast autofluor inactive
COc1ccc([N+](=O)[O-])c(S(=O)(=O)c2ccc(Cl)cc2)n1	none | Yeast autofluor inactive | Yeast autofl DR inactive | TORC1 bypass gr inactive
COc1ccc([N+](=O)[O-])c(S(=O)(=O)c2ccccc2)n1	LAP4-GFP MLPCN 218 | Yeast autofluor inactive | Yeast autofl DR inactive | TORC1 bypass gr inactive
COCCCNCC(O)C(F)(F)F (stereo not given)	none
O=S(=O)(CCN(CCS(=O)(=O)C(F)(F)F)CC1CCCO1)C(F)(F)F (stereo not given)	LAP4-GFP MLPCN 243 | Yeast autofluor inactive | Yeast autofl DR inactive | TORC1 bypass gr inactive
CC(=O)c1c(C)[nH]c(C(=O)COC(=O)C2(C)CC2(Cl)Cl)c1C (stereo not given)	none
CC1(c2ccccc2)ON(c2ccccc2C(F)(F)F)C1=O (stereo not given)	none | LAP4 cherry2 inactive | MEP2-GFP pick2 inactive | RPL19A-GFP pick2 inactive | CIT2-GFP pick2 inactive | AGP1-GFP pick2 inactive | Yeast autofluor inactive
CCN(CC)S(=O)(=O)c1ccc(OC)c(NC(=O)c2ccc(OC)c([N+](=O)[O-])c2)c1	none
COc1cccc(CN2C(=O)C(C)N(C(=O)c3c(F)cccc3F)c3ccccc32)c1 (stereo not given)	none
CC(C)c1cc(-c2cc(C(=O)NCc3ccccc3)on2)nc(NC2CCCC2)n1	LAP4-GFP MLPCN 156 | LAP4 cherry2 inactive | MEP2-GFP pick2 inactive | RPL19A-GFP pick2 inactive | CIT2-GFP pick2 inactive | AGP1-GFP pick2 inactive
CC(C)(C)n1nnnc1C(c1cccnc1)N1CCN(c2cccc(C(F)(F)F)c2)CC1 (stereo not given)	none (no result: AGP1 TOR yeast)
Cc1ccsc1/C=c1\sc2ncnn2c1=O	none
O=C1C=C(Nc2ccc(Cl)cc2)C(=O)N1c1ccc(Cl)cc1	none | LAP4 cherry2 inactive | MEP2-GFP pick2 inactive | RPL19A-GFP pick2 inactive | CIT2-GFP pick2 inactive | AGP1-GFP pick2 inactive | Yeast autofluor inactive
CCN(CC)c1ccc2c(C)c(Cl)c(=O)oc2c1	none
Cc1ccc(-c2nc(N)c3c(-c4ccc(C)cc4)nn(C(C)(C)C)c3n2)cc1	none | LAP4 cherry2 inactive | MEP2-GFP pick2 inactive | RPL19A-GFP pick2 inactive | CIT2-GFP pick2 inactive | AGP1-GFP pick2 inactive | Yeast autofluor inactive
CC1=CC(=O)c2c(O)ccc(O)c2C1=O	LAP4-GFP MLPCN 195 | LAP4 cherry2 196 | MEP2-GFP pick2 276 | RPL19A-GFP pick2 inactive | CIT2-GFP pick2 inactive | AGP1-GFP pick2 inactive
O=C(c1ccco1)N1CCN(C(=O)c2[nH]ncc2[N+](=O)[O-])CC1	none
Fc1ccc(Nc2nc(-c3cccnc3)cs2)cc1	none | LAP4 cherry2 inactive | MEP2-GFP pick2 inactive | RPL19A-GFP pick2 inactive | CIT2-GFP pick2 inactive | AGP1-GFP pick2 inactive
